# Experimental data taken from PubChem BioAssay (Tox21).
# Records with an inconclusive call do not appear. Activity calls are given as the source filed them. How the calls were made is not given here.
# Assay: qHTS assay to identify small molecule antagonists of the estrogen related receptor signaling pathway with the pleiotropic PPARgamma coactivator (PGC) from Tox21 10K library (AID 1224841); further: actives are mostly falling curves and most rising ones were filed inactive; nearly all actives have a fitted effect of over 50% in size
# Settings: PGC/ERR reporter cell line, ONE-Glo luciferase, 18 h; series mostly up to 92.4 µM; activity, negative = inhibition: at the top concentration
# From the text: U.S. Tox21 Program National Center for Advancing Translational Sciences [NCATS] NIH Chemical Genomics Center [NCGC] U.S. Environmental Protection Agency [EPA] National Institutes of Environmental Health Sciences [NIEHS] National Toxicology Program [NTP] U.S. Food and Drug Administration [FDA] Tox21 Assay Overview: Estrogen related receptors (ERRs), the first orphan nuclear receptors discovered, play an important role in the control of cellular energy metabolism. ERRs are required for high-energy production in response to the environmental challenges. The pleiotropic PPARgamma coactivator (PGC) is a major partner of ERR and a key regulator in energy homeostasis. Together they have been implicated in the etiology of metabolic disorders such as Type 2 diabetes and metabolic syndrome. ERR-alpha was also identified as an adverse marker for breast cancer progression; ERR-alpha-positive tumors have a poor prognosis. To screen and to identify environmental compounds that perturb the ERR and PGC/ERR signaling pathways could provide valuable information for potential therapeutic or preventive measures in the treatment of metabolic disease. For identifying PGC/ERR antagonists, PGC/ERR cell line (provided by NTP) has been used to screen Tox21 10K library.
# Tox21 Assay Protocol Summary: The PGC/ERR cells were dispensed at 2,000 cells/5 ul/well in 1536-well white plates using a Multidrop dispenser. After the assay plates were incubated at a 37 C/5% CO2 incubator for 6 hours, 23 nL of compounds dissolved in DMSO, positive and negative controls or DMSO only was transferred to the assay plate by a pin tool. The plates were incubated at 37 C for 18 hours. 4 ul/well of One-Glo reagent was added into the assay plates using a Flying Reagent Dispenser. After 30-minute incubation at room temperature, the luminescence intensity in the plates was measured using a ViewLux plate reader.
# On the % scale 0 is the no-effect control and ±100 the full control effect; potency means the concentration at half of the fitted maximal effect.
Structure (SMILES),"activity, negative = inhibition",Potency
COc1cc(Cl)ccc1Oc1ccc(Cl)cc1Cl,49.6% (inactive),–
CC(C)C[C@H]1C(=O)N2CCC[C@H]2[C@]2(O)O[C@](NC(=O)[C@@H]3C=C4c5cccc6[nH]c(Br)c(c56)C[C@H]4N(C)C3)(C(C)C)C(=O)N12,–,16.4 µM (active)
C[C@@H]1C[C@H]2O[C@@]3(O[C@@H]2C(C)(C)O)[C@H](O)[C@@]2(C)[C@@H]4CC[C@H]5C(C)(C)[C@@H](O[C@@H]6OC[C@@H](O)[C@H](O)[C@H]6O)CC[C@@]56C[C@@]46CC[C@]2(C)[C@@H]13,0.881% [at 42.5 µM] (inactive),–
CCN(CC)CCNC(=O)c1cc(Br)c(N)cc1OC,2.81% [at 42.5 µM] (inactive),–
OC(C#CCN1CCCC1)(c1ccccc1)c1ccccc1,-3.14% [at 42.5 µM] (inactive),–
COc1cc2c(cc1OC)C(C(C(=O)N(CCc1ccc(OC)c(OC)c1OC)CCc1ccc(OC)c(OC)c1OC)c1ccccc1)=NCC2 (stereo not given),–,23.7 µM (active)
COc1ccc(C)cc1[N+](=O)[O-],-0.468% (inactive),–
Brc1c2ccccc2c(Br)c2ccccc12,52.5% [at 8.39 µM] (inactive),–
OCc1cc(C(O)CNCCCCCCOCCCCc2ccccc2)ccc1O (stereo not given),-21.4% [at 42.5 µM] (inactive),–
O=C(O)c1ccc(-n2nc(-c3ccccc3O)nc2-c2ccccc2O)cc1,–,10.6 µM (active)
CCCCCCCCCCCCCCCCOS(=O)(=O)O,9.86% [at 42.5 µM] (inactive),–
CCCCCC[C@@H](O)C/C=C\CCCCCCCC(=O)OC,2.8% (inactive),–
NC(N)=NCCC[C@H](N)C(=O)O,-5.77% [at 8.39 µM] (inactive),–
Nc1cc(C(=O)O)c(O)c(S(=O)(=O)O)c1,1.77% (inactive),–
O=S(c1cc(Cl)cc(Cl)c1O)c1cc(Cl)cc(Cl)c1O,-17% [at 42.5 µM] (inactive),–
CCCCCCc1ccc(-c2ccc(C#N)cc2)cc1,9.96% (inactive),–
O=C(O)c1nc(Cl)c(Cl)c(Cl)c1Cl,-20.8% (inactive),–
CC(COCCO)OCCO (stereo not given),2.56% (inactive),–
CN1C[C@H]2c3ccccc3Oc3ccc(Cl)cc3[C@@H]2C1,14.4% [at 42.5 µM] (inactive),–
C=C1C(=C/C=C2\CCC[C@]3(C)[C@@H]([C@H](C)/C=C/[C@@H](O)C4CC4)CC[C@@H]23)C[C@@H](O)C[C@@H]1O,–,29.8 µM (active)

Structure (SMILES),"activity, negative = inhibition",Potency
Nc1ccc([N+](=O)[O-])c(C(F)(F)F)c1,-11.3% [at 42.5 µM] (inactive),–
C=CCOC(=O)CCC1CCCCC1,-15% (inactive),–
O=S(=O)(Oc1ccc(Cl)cc1)c1ccccc1,5.74% (inactive),–
C=CC(=O)OCCOc1ccccc1,132% (inactive),–
CN(C)c1ccc(C(c2ccccc2)c2ccc(N(C)C)cc2)cc1,–,27.3 µM (active)
CN(C)CCOC(c1ccccc1)c1ccc(Br)cc1 (stereo not given),-1.4% [at 42.5 µM] (inactive),–
CCCCCCCCCCCCCCOS(=O)(=O)O,19.9% (inactive),–
CCOc1ccc(N)c([N+](=O)[O-])c1,-4.25% (inactive),–
CN(C)CCCN1c2ccccc2Sc2ccccc21,37.9% [at 42.5 µM] (inactive),–
C#Cc1cccc(Nc2ncnc3cc(OCCOC)c(OCCOC)cc23)c1,–,8.41 µM (active)
Cc1ncc(CO)c(C=O)c1O,4.88% [at 42.5 µM] (inactive),–
CO[C@@H]1[C@H](OC(=O)/C=C/C=C/C=C/C=C/C(=O)O)CC[C@]2(CO2)[C@H]1[C@@]1(C)O[C@@H]1CC=C(C)C,-20% (inactive),–
N=c1ccn2c(n1)O[C@H]1[C@H](O)[C@@H](CO)O[C@H]12,9.31% (inactive),–
CCCOC(C(=O)OC1CCN(C)CC1)(c1ccccc1)c1ccccc1,-18.7% [at 42.5 µM] (inactive),–
C[C@@H](c1ncncc1F)C(O)(Cn1cncn1)c1ccc(F)cc1F (stereo not given in full),3.09% [at 42.5 µM] (inactive),–
O=[N+]([O-])c1cccc(S(=O)(=O)O)c1,–,55.3 µM (active)
CN1CCC(N(Cc2cccs2)c2ccccc2)CC1,1.95% [at 42.5 µM] (inactive),–
CCCCCCCC#N,12.1% (inactive),–
C=C(C)C(=O)OCC,5.55% (inactive),–
Cc1cccc(C)c1OCC(=O)N[C@@H](Cc1ccccc1)[C@@H](O)C[C@H](Cc1ccccc1)NC(=O)[C@H](C(C)C)N1CCCNC1=O,–,13.3 µM (active)
